High-throughput results: PubChem BioAssay, The Scripps Research Institute Molecular Screening Center
Rows were chosen to be rich in hits. Some 3.5% of all compounds tested hit in one or more screens of this group.
FBW7 act: FBW7 E3 ligase activators, primary screen, biochemical, AlphaScreen, human. F-box/WD repeat-containing protein 7 (Homo sapiens), Q969H0. AlphaScreen FBW7–phospho-cyclin E peptide binding, activator screen. normalized activity (activation), % at 26.1 µM. 0.13% of 650,000 active. AID 1259310, 2017; in the data active = normalized activity above about 1.9%;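 note: purified mutant Fbw7 with reduced substrate affinity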
MITF inh: MITF inhibitors, primary screen, biochemical, AlphaScreen, human | Microphthalmia-associated transcription factor (Homo sapiens), O75030 | AlphaScreen MITF homodimerization, bead proximity signal | inhibition, % at 2.6 µM | 0.91% of 650,000 active | AID 1259374, 2018; in the data active = inhibition above about 50%;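 note: 0% = vehicle wells with protein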
Target sequence (O75030 whole entry, looked up): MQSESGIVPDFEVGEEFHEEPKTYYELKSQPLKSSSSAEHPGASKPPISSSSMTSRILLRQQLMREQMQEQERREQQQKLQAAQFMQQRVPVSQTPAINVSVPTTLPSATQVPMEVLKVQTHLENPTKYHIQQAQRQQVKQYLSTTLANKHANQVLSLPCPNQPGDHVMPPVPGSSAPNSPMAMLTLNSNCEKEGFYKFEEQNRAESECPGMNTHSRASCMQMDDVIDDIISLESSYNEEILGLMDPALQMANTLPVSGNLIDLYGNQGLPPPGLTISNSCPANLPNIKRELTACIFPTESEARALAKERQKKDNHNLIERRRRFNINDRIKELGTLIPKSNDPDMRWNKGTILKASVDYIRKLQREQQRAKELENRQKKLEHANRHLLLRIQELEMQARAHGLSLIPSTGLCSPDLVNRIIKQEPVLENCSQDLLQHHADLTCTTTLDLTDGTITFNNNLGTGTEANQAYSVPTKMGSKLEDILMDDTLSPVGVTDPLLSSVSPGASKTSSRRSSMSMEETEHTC
GPR151 activ: activators of human GPR151, primary screen, cell-based, PathHunter beta-arrestin, luminescence; G-protein coupled receptor 151 (Homo sapiens), Q8TDV0; PathHunter beta-arrestin GPR151 cells; activation, % at 11.2 µM; 1% of 650,000 active; in the data active = activation above about 4.9%;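 note: 0% = median of compound wells and 100% = cells with positive control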
TEAD-YAP block: TEAD-YAP interaction inhibition, primary screen, TEAD-YAP interaction inhibitor project, luminescence, HEK-TIYL cells | TEAD-Gal4/YAP UAS-luciferase luminescence | inhibition, % at 9.12 µM | 1.4% of 640,000 active | AID 1259422, 2018; in the data active = inhibition above about 32%;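 note: 0% = median of test compound wells and 100% = reference inhibitor wells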
Starred values were filed as active, the others as inactive; . = no result shown.

SMILES	FBW7 act	MITF inh	GPR151 activ	TEAD-YAP block
O=C(CNC1CCCCCC1)Nc1ccccc1N1CCCCC1	0.3	41.1	3.0	-4.6
COc1ccc(C)cc1Nc1c2c(nc3ncnn13)CCC2	-0.1	7.9	0.3	38.3*
Cc1ccc(C2OC3(C(=O)c4ccccc4C3=O)C3C(=O)N(c4ccc(-c5ccccc5)cc4)C(=O)C23)cc1 (stereo unspecified)	0.1	6.1	0.7	-3.0
COc1cccc(NC(=O)CN(C)S(=O)(=O)c2ccc(F)cc2)c1	-0.1	-9.8	-0.1	3.4
COc1cccc2c1OC(c1ccc(F)c(F)c1)N1N=C(c3ccc(C)o3)CC21 (stereo unspecified)	0.0	11.4	-0.1	32.6*
CCOc1cc(CN2CCN(S(=O)(=O)Cc3ccccc3)CC2)ccc1OC	0.1	-8.5	0.8	13.0
Cc1oc2ccc(OCC(=O)c3ccc(Br)cc3)cc2c1C(=O)OC(C)C	-0.1	8.0	0.0	7.4
O=C(/C=C\Nc1cccc(Br)c1)c1ccccc1	0.1	15.2	1.5	-54.2
CNS(=O)(=O)c1cccc(C(=O)OCC(=O)c2cc3ccccc3o2)c1	0.1	-9.0	0.7	-4.7
O=S(=O)(NC1c2cccc3cccc(c23)C1N1CCN(C(=S)Nc2ccccc2)CC1)c1ccc(Cl)cc1 (stereo unspecified)	2.4*	4.1	0.1	-7.6
CCOc1ccc(-c2[nH]nc3c2C(c2cccnc2)C(C#N)=C(N)O3)c(OCC)c1 (stereo unspecified)	0.4	14.3	-1.2	10.0
Cc1ccc(C(=O)Nc2sc3c(c2C(=O)O)CCCCC3)cc1	-0.1	-3.5	-3.2	83.4*
Cc1c(C)n(CC(O)CNc2ccccc2)c2ccccc12 (stereo unspecified)	0.3	58.8*	2.5	-0.1
COc1cnc(Nc2ccc(N3CCOCC3)cc2)nc1Nc1ccccc1C(N)=O	-0.3	6.7	0.1	55.3*
CCOc1cccc(OCCOCCNCCCOC)c1	0.1	22.7	-1.6	-15.4
COc1ccc(N2CCN(C(=O)c3ccc(CS(=O)c4ccc(C)cc4)o3)CC2)cc1 (stereo unspecified)	-0.3	-1.4	0.4	55.6*
CN(C)CCN(C(=O)c1ccnn1C)c1nc2ccccc2s1	0.1	-0.8	-0.3	-17.1
CCOC(=O)COc1ccc2c(C)c(-c3ccc(OC)c(OC)c3)c(=O)oc2c1	2.0*	-15.3	0.8	6.0
CC(C)c1ccc(-c2c(C#N)c(N)nc3sc(C(=O)Nc4ccc(Cl)cc4)c(N)c23)cc1	0.1	2.5	0.2	1.0
C/C(N)=C(/C#N)C(=O)CSc1ccc(C)c(C)c1	0.1	-3.1	-1.2	36.2*
O=C(c1ccc(C#CC2(O)CCCCC2)cc1)N1CCN(c2ccccc2)CC1	0.0	9.2	2.1	0.9
O=C(N[C@H]1C[C@H]2C(=O)N[C@@H](Cc3c[nH]c4ccccc34)C(=O)N2C1)c1ccc(C(F)(F)F)cc1	0.1	0.8	-0.6	-9.3
Cc1cccc(/C=N/NC(=O)c2ccccn2)c1O	-1.8	13.3	-6.1	55.0*
Cc1ccc(C(C)C)c(OCC(O)Cn2c(C)nc3ccccc32)c1 (stereo unspecified)	0.1	-3.2	3.4	50.4*
O=C(CSc1nc2ccccc2c(=O)n1CC1CCC(C(=O)NCc2ccco2)CC1)Nc1ccccc1C(F)(F)F (stereo unspecified)	0.1	20.8	-0.3	3.6
SMILES	FBW7 act	MITF inh	GPR151 activ	TEAD-YAP block
Cc1ccc(S(=O)(=O)N2CCN(c3nnnn3-c3ccccc3)CC2)cc1Cl	2.2*	-9.0	1.2	-1.8
C[C@H]1CC[C@H]2C(=O)O[C@H](CO)CN2[C@@H]1c1ccc(Br)cc1	-0.2	5.0	-0.8	.
CCC(C(=O)O)N1C(=O)/C(=C\c2ccco2)SC1=S (stereo unspecified)	-0.1	59.3*	0.9	-6.2
Clc1ccccc1CSc1nn2cnnc2s1	-0.1	-3.7	-0.3	54.8*
Cc1nc2c(C)cccn2c1C(=O)N(C)Cc1ccccc1	-0.4	7.8	0.1	9.8
Cn1c(-c2cccc([N+](=O)[O-])c2)cnc1NCc1cccc(O)c1	-0.1	39.0	0.3	-10.4
Cc1cc2nc3s/c(=C/c4ccc(N5CCN(C)CC5)c([N+](=O)[O-])c4)c(=O)n3c2cc1C	0.0	-6.0	-1.7	37.7*
Cc1sc2ncnc(N/N=C/c3ccc([N+](=O)[O-])o3)c2c1C	-1.2	8.4	0.4	34.6*
CCOC(=O)C1=C(C)N=c2s/c(=C\c3ccc(OCc4ccc(F)cc4)c(OC)c3)c(=O)n2C1c1c(OC)ccc2ccc(OC)cc12 (stereo unspecified)	-0.1	-7.7	-0.5	2.9
COCc1c(C(=O)N/N=C/c2cccc(OC)c2O)nnn1-c1nonc1N	-0.2	61.0*	0.0	73.0*
O=C(Nc1ccccc1Cl)c1cc([N+](=O)[O-])ccc1O	1.1	23.4	-6.3	60.4*
CCOC(=O)CN1CCN(c2ccc(Br)cn2)CC1	0.2	-8.0	-0.5	44.5*
COc1ccc(NC(=O)COc2c(C)ccc(C)c2C)cc1	-0.1	4.8	2.0	45.8*
Cc1cc(NCCOc2ccccc2)nc(Nc2ccc(-n3ccnc3)cc2)n1	-0.2	1.3	4.9	40.2*
CCCCN(C)c1nnc(NC(=O)Nc2cc(OC)c(OC)c(OC)c2)s1	-0.1	11.2	0.1	56.4*
O=C1NC(=S)N(c2ccccc2)C(=O)/C1=C\c1ccc([N+](=O)[O-])o1	-0.3	80.1*	-1.1	4.6
COc1cc(Nc2nc(Nc3ccccc3)nc3c2ncn3-c2ccsc2)cc(OC)c1OC	-0.2	1.5	0.1	23.2
COc1cccc(C2CC(=O)C=C(NCc3ccccc3OC)C2)c1 (stereo unspecified)	0.8	11.5	0.4	52.3*
O=C(CCC(=O)Nc1ccc(F)cc1)N/N=C/c1ccc(Br)cc1	0.0	-0.6	3.0	-4.5
CC1CCN(Cc2ccc(-c3nnn(CC(N)=O)n3)cc2)CC1	0.4	0.9	1.3	-0.3
CCOC(=O)C(CC)/C(C)=N\NC(=O)c1ccccc1O (stereo unspecified)	-0.9	0.3	0.6	59.3*
NC1=NC(=O)/C(=C/c2ccc(-c3cccc(C(=O)O)c3)o2)S1	-0.2	2.9	0.4	70.2*
CCc1c(C(=O)N/N=C/c2ccc(N(CC)CC)cc2O)nnn1-c1nonc1N	-0.1	8.6	-1.1	40.7*
O=C(O)c1cc2c3c(c1)C1C=CCC1C(c1ccc(Br)cc1)N3CC1CC=CC21 (stereo unspecified)	0.0	12.0	-0.1	-1.6
Cc1ccc(NC(=O)NC(=O)c2cccc(Cn3cc(C(F)(F)F)ccc3=O)c2)nc1	-0.1	6.5	3.9	-13.3
O=C(N/N=C\c1c(O)ccc2ccccc12)c1cncc(Br)c1	-0.6	-1.2	-0.6	9.1
O=C(Nc1ccc(F)cc1F)c1ccc(Cl)c([N+](=O)[O-])c1	0.0	11.5	-2.0	56.0*
NC(=O)c1c(NC(=O)c2cc3ccccc3o2)sc2c1CCCCC2	0.0	-3.6	-0.2	42.1*
COc1cc(/C=C2\SC(N)=NC2=O)cc(Br)c1OC	0.0	6.3	1.8	3.1
